PubChem BioAssay AID463173 (ICCB-Longwood Screening Facility, Harvard Medical School, 2010)
About 4,300 (8.3%) of roughly 52,000 compounds were called active. No stated cut-off is given here; in the data, active means survival mostly below about 52% (no sharp cut-off); inactive means mostly above about 56%. The full list was thinned out, with actives kept by preference.

The molecules below were run on DeltatarO mutant (assay: growth inhibition of S. aureus wild type versus tarO mutant, primary screen, teichoic acid synthesis inhibitors, RN4220, OD600 (AID 463173)). Conditions: OD600, 18 h, active compounds read low, screened at 18.75 µg/mL (by protocol).
For `Cc1ccc(N2C(=O)CSC23C(=O)N(CC(=O)NCCc2ccccc2)c2ccccc23)cc1C` (stereo unspecified), the survival was 95% (inactive). With `CCN1CCN(C(c2cccc(F)c2)c2c(O)cc(C)n(CCOC)c2=O)CC1` (stereo unspecified) the survival was 73% (inactive). In the case of `CCOC(=O)CC(NC(=O)CCc1c(C)nc2c(-c3ccccc3)c(C)nn2c1C)c1ccc(C)cc1` (stereo unspecified), the survival is reported as 63% (inactive). `Cc1ccc(CCNC(=O)c2ccc(Cn3c(=O)c4cccn4c4cccnc43)cc2)cc1` was tested, and the survival was 52% (inactive). In the case of `COc1cccc(CCNC(=O)Cn2c(-c3cccs3)cc3ccccc32)c1`, the survival is reported as 70% (inactive). For `COc1ccc(Cn2nnc3c(=O)[nH]c(C4CCCN(C(=O)c5ccccc5Cl)C4)nc32)cc1OC` (stereo unspecified), the survival was 80% (inactive). In the case of `CCCCn1c2ccc(F)cc2c2nnc(SCCN(CC)CC)nc21`, the survival is reported as 178% (inactive). With `O=C(CSc1nccn1Cc1ccccc1)Nc1nc2ccccc2s1` the survival was 117% (inactive). In the case of `CC(C)(C)c1nnc(NC(=O)CS(=O)(=O)Cc2ccccc2)s1`, the survival is reported as 95% (inactive). For `O=C(CCSCc1cnn(-c2ccccc2)c1-n1cccc1)NCc1ccc(Cl)cc1`, the survival was 63% (inactive). In the case of `CCOC(=O)C1CCN(C(=O)c2ccc3c(c2)sc2nc(-c4ccccc4)cn23)CC1`, the survival is reported as 54% (active). With `CCc1cc(C(=O)Nc2sc(C)c(CC)c2C#N)no1` the survival was 35% (active). `CC(NC(=O)c1ccc2c(c1)N(Cc1ccc(Cl)cc1)C(=O)c1ccccc1S2(=O)=O)c1ccccc1` (stereo unspecified) was tested, and the survival was 90% (inactive). In the case of `CC(=O)c1cccc(Nc2ncnc3c2cnn3C)c1`, the survival is reported as 67% (inactive). With `Cc1onc(-c2c(F)cccc2Cl)c1C(=O)Nc1ccc(OC(C)C)cc1` the survival was 62% (inactive). In the case of `CC(C)OC(=O)c1c(NC(=O)C2c3ccccc3Oc3ccccc32)sc2c1CCCC2`, the survival is reported as 93% (inactive). In the case of `COc1ccc(NC(=O)Cn2c(=O)nc(-c3ccccc3)c3ccccc32)cc1OC`, the survival is reported as 78% (inactive). In the case of `C=Cc1ccc(CN2C(=O)N(c3ccc(C)c(C)c3)S(=O)(=O)c3ccccc32)cc1`, the survival is reported as 84% (inactive). `Cc1ccc(Cc2nc3ccccc3nc2SCC(=O)Nc2cccc(C(F)(F)F)c2)cc1` was tested, and the survival was 67% (inactive). In the case of `Cc1ccc(-c2nnc(Nc3cccc(O)c3)c3ccccc23)cc1S(=O)(=O)N1CCN(C)CC1`, the survival is reported as 97% (inactive). `COc1cc(NC(=O)C(CC(C)C)N2Cc3ccccc3C2=O)cc(OC)c1` (stereo unspecified) was tested, and the survival was 108% (inactive). With `CC1CCN(c2nc3c(-c4cccc(Br)c4)nnn3c3ccccc23)CC1` the survival was 104% (inactive). `CCOC(=O)Cn1c(=O)n(CC2CCCO2)c2nc(-c3ccc(C(C)C)cc3)nc(C(N)=O)c21` (stereo unspecified) was tested, and the survival was 6% (active). With `CCCN(CCC)CC(O)Cn1cc(/C=C/C(=O)c2ccc(Br)cc2)c2ccccc21` (stereo unspecified) the survival was 66% (inactive). `CCOC(=O)CSc1nc2cc3c(cc2c(=O)n1CCCC(=O)NCCc1ccc(OC)c(OC)c1)OCO3` was tested, and the survival was -2% (active). `COC(=O)c1ccc(NC(=O)CCS(=O)(=O)c2ccc(Br)cc2)cc1` was tested, and the survival was 77% (inactive). With `O=C(Cn1nc(-c2ccc(Cl)cc2)c2ccccc2c1=O)Nc1cccc(C(F)(F)F)c1` the survival was 34% (active). For `CCc1ccccc1N(C)C(=O)c1ccc2c(=O)n3c(nc2c1)CCCCC3`, the survival was 81% (inactive). For `Cc1ccccc1OCCSc1nc(C)c(Cc2ccccc2)c(=O)[nH]1`, the survival was 97% (inactive). For `O=C(Nc1ccc2oc(-c3ccc(O)c(Br)c3)nc2c1)c1cc2ccccc2o1`, the survival was 49% (inactive). `O=C(CN1CCSc2ccccc21)N1CCCCC1` was tested, and the survival was 78% (inactive). For `COc1ccc(S(=O)(=O)NCCc2nnc3ccc(SCC(=O)Nc4ccc(C(F)(F)F)cc4)nn23)cc1`, the survival was 81% (inactive). With `O=C(C1CCN(c2ncnc3c2nc2n3CCCCC2)CC1)N1CCN(c2ccccc2)CC1` the survival was 72% (inactive). `COc1ccc2c(CNCc3cccs3)c(C(=O)O)n(Cc3cccc(F)c3)c2c1` was tested, and the survival was 72% (inactive). In the case of `Cc1ccc(NC(=O)C2CCC(CNS(=O)(=O)c3ccc4c(c3)C(C)(C)C(=O)N4C)CC2)cc1` (stereo unspecified), the survival is reported as 67% (active). With `Cc1cc2n(n1)CCCN2C(=O)Nc1ccccc1C(F)(F)F` the survival was 76% (inactive). In the case of `Cc1ccc(-c2nnn(CC(=O)N(CC(=O)NCCC(C)C)c3ccc(F)cc3)n2)cc1`, the survival is reported as 41% (active). In the case of `CC(C)(C)c1ccc(C(=O)Nc2ccccc2C(=O)OCc2cc(=O)n3ccsc3n2)cc1`, the survival is reported as 73% (inactive). In the case of `COc1ccccc1OCCn1c(NC(=O)c2ccccc2Cl)nc2ccccc21`, the survival is reported as -3% (active). In the case of `[O-][n+]1onc2c1CCC1N(O)C(c3ccccc3)CC21O` (stereo unspecified), the survival is reported as 80% (inactive). With `CCN(C(=O)c1ccc(C(=O)N(CC)c2ccccc2C)cc1)c1ccccc1C` the survival was 68% (inactive). With `Cc1cc2oc(C(=O)Nc3nc(-c4ccccc4)ns3)c(C)c2cc1Cl` the survival was 45% (active). For `Cc1c(C(=O)N2CCC(C)CC2)c(S(=O)(=O)Nc2ccc(OC(F)(F)F)cc2)c(C)n1C`, the survival was 91% (inactive). `Cc1noc(-c2ccccc2OCC(=O)Nc2ccccc2[N+](=O)[O-])n1` was tested, and the survival was 39% (active). For `O=C(O)CN1CCCCC1`, the survival was 89% (inactive). For `CN(C(=O)c1c2c(nc3ccccc13)C(=O)N(C1CCCCC1)C2)c1ccc(F)cc1`, the survival was 0% (active). For `CCN(C(=O)Cn1c(=O)n(-c2ccccc2)c(=O)c2ccc(C(=O)NCc3ccc4c(c3)OCO4)cc21)c1cccc(C)c1`, the survival was 84% (inactive). `COc1ccc(CNC(=O)c2cc3c(s2)-c2ccccc2OC3)cc1` was tested, and the survival was 64% (inactive). In the case of `Cc1ccc(C)c(Cn2cc(CCC(=O)NC3CCCCC3)c3ccccc32)c1`, the survival is reported as 86% (inactive). In the case of `CCN1c2ccccc2-c2nc(SCC(=O)NCc3ccc(C)cc3)ncc2S1(=O)=O`, the survival is reported as 105% (inactive). For `Cc1ccc2c(c1)-c1onc(C(=O)N(C)c3cccc(C(F)(F)F)c3)c1CO2`, the survival was 108% (inactive). In the case of `CCCCCn1c(=O)[nH]c2cc(C(=O)N3CCN(c4cccc(Cl)c4)CC3)ccc2c1=O`, the survival is reported as 71% (inactive). For `CCc1ccc(Cn2nnc3c(=O)[nH]c(C4CCCN(C(=O)c5cccc(Cl)c5)C4)nc32)cc1` (stereo unspecified), the survival was 74% (inactive). `Cc1ccc(-c2nnc3ccccc3c2C(=O)Nc2ccc(C)c(F)c2)cc1` was tested, and the survival was 80% (inactive). `COc1cccc(CSc2nc3ccncc3n2CC(=O)Nc2ccc(OC)c(OC)c2OC)c1` was tested, and the survival was 98% (inactive). With `Cc1ccc(S(=O)(=O)NCCSc2nnnn2-c2ccccc2)cc1` the survival was 71% (inactive). `Cc1nc(N2CCCC2)c2c(C(=O)Nc3ccc(C)c(Cl)c3)c(C)oc2n1` was tested, and the survival was 124% (inactive). `Cc1cc(C)c(C#N)c(NC2CCCCC2)n1` was tested, and the survival was 87% (inactive). `CCOC(=O)c1ccc(OC(=O)c2cn(-c3cccc(OC)c3)c(=O)c3ccccc23)cc1` was tested, and the survival was 85% (inactive). For `Cc1ccc(NC(=O)Cn2c(CCC(=O)O)ccc2-c2cccs2)cc1Cl`, the survival was 59% (inactive). For `CCOc1ccc(-c2cn3c(n2)sc2cc(C(=O)NCCc4ccc(OC)c(OC)c4)ccc23)cc1`, the survival was 49% (active). With `Cc1ccc(C)c(NS(=O)(=O)c2ccc3oc(=O)c4ncn(C)c4c3c2)c1` the survival was 82% (inactive). With `CCCCn1c(=NC(=O)C(C)(C)Oc2ccc(Cl)cc2)c(C(=O)OCC)cc2c(=O)n3ccccc3nc21` the survival was 60% (inactive). With `CCCS(=O)(=O)Nc1cc(-c2cn3ccc(C)cc3n2)ccc1C` the survival was 78% (inactive). For `COc1ccc(-c2noc(CNC(=O)c3ccco3)n2)cc1`, the survival was 87% (inactive). For `Cc1ccc(S(=O)(=O)c2cn(CC(=O)Nc3ccc4c(c3)OCO4)c3ccccc3c2=O)cc1C`, the survival was 112% (inactive). For `O=C(Nc1ccc(OC(F)(F)F)cc1)NC1COc2ccccc2C1` (stereo unspecified), the survival was 0% (active). `COc1cccc(N2CC(NC(=O)C3CCCC3)CC2=O)c1` (stereo unspecified) was tested, and the survival was 46% (active). For `CCN1CCc2c(sc(-n3cccc3)c2C(C)NC(=O)Nc2ccc(Br)cc2)C1` (stereo unspecified), the survival was 102% (inactive). `C=CCn1c(C(=O)OCC)cc2oc(C)cc21` was tested, and the survival was 119% (inactive). For `COc1cc(C(=O)NCc2ccc3c(c2)CCN3C(=O)c2ccncc2)cc(OC)c1OC`, the survival was 101% (inactive). For `CCN1CCN(C(C)C(=O)NCc2ccc(OC)cc2)CC1` (stereo unspecified), the survival was 85% (inactive). With `COc1ccc(OC)c(NC(=O)CN2CCCN(Cc3ccccc3Cl)S2(=O)=O)c1` the survival was 128% (inactive). `COc1ccc(CNCCSc2nnnn2-c2ccccc2)c(OC)c1` was tested, and the survival was 49% (inactive). In the case of `COc1ccc(OC)c(CNC(=O)Cn2ncc3c([nH]c4ccc(C)cc43)c2=O)c1`, the survival is reported as 92% (inactive). `O=C(Nc1ccc2c(c1)CCC2)C1CCN(c2ccc(S(=O)(=O)N3CCCC3)cc2)CC1` was tested, and the survival was 103% (inactive). With `Cn1c(=O)n(C)c2cc(S(=O)(=O)Nc3ccccc3C(=O)O)ccc21` the survival was 105% (inactive). For `O=C(CCn1c(=O)c2cccn2c2ccc(F)cc21)NCCc1ccc(Cl)cc1`, the survival was 50% (inactive). For `COc1ccccc1-n1nc(-c2ccccc2)c2cnc3cc(C(F)(F)F)ccc3c21`, the survival was 81% (inactive). With `CC(C)c1ccc2c(c1)NC(c1ccc(F)cc1)=NC(c1cccs1)=N2` the survival was 45% (active). In the case of `COc1cccc(-c2cn3c(n2)sc2cc(C(=O)NCCc4ccc(OC)c(OC)c4)ccc23)c1`, the survival is reported as 49% (inactive). `c1ccc(Cn2ncc3c(N4CCCCC4)ncnc32)cc1` was tested, and the survival was 77% (inactive). In the case of `Cc1cc(Nc2ccccc2C)c2cccc(C)c2n1`, the survival is reported as 62% (inactive). In the case of `Cc1cc(-n2c(C)nc3ccccc3c2=O)ccc1NC(=O)c1ccccc1[N+](=O)[O-]`, the survival is reported as 69% (inactive). In the case of `COc1ccc(Cl)cc1NC(=O)NCc1noc2ccccc12`, the survival is reported as 35% (inactive). `Cc1cccc(C)c1NC(=O)CCCn1c(=O)c2cccn2c2ccccc21` was tested, and the survival was 55% (inactive). For `COc1ccc(-c2nc(C(=O)Nc3ccc(C(C)=O)cc3)nn2-c2cccc(Cl)c2)cc1`, the survival was 46% (active). `COc1cc(OC)c(NC(=O)Cn2cnc3nc4c(cc3c2=O)CCCC4)cc1Cl` was tested, and the survival was -5% (active). In the case of `O=C1CC(C(=O)NCc2ccco2)C2(CCCCC2)O1` (stereo unspecified), the survival is reported as 85% (inactive). With `N#Cc1ccccc1NC(=O)CSC1=NCCS1` the survival was 99% (inactive). `CC(Cc1ccccc1)N=C1NS(=O)(=O)c2ccccc21` (stereo unspecified) was tested, and the survival was 81% (inactive).
